This is part of a sample that, as a whole, favours compounds with a hit. Of some 83,000 tested, about 20% had one in any assay.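 Note: values are percent growth. 100 is the growth of untreated cells, values between 100 and 0 indicate rising inhibition; between -100 and 0 indicates cell death.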 Values without a mark were called inactive. The source made the active and inactive calls. Rule for the calls: active = growth percent below 10; inactive = the rest.
These molecules were tested on OVCAR-4 ovarian (assay: NCI-60 one-dose screen, 48 h (100 = growth as untreated, 0 = no growth, -100 = all killed)). Details: 10 µM unless noted.

Row | SMILES | growth
1 | CCOC(=O)C1=C(C)NC(C)=C(C(=O)OCC)C1(C)C | 101%
2 | Cc1[nH]c2ccc(F)cc2c1CCNC(=O)C1CCN(C(=O)c2ccccc2)C1 (stereo not drawn) | 85.5% [25 µM]
3 | COc1ccc(C(=O)N2NC(=O)/C(=C/c3ccc(Br)cc3)N=C2c2ccccc2)cc1 | 92.7%
4 | Cc1ccc(-c2cc3nc(-c4ccccc4)nc(C(Cl)Cl)n3n2)cc1 | -46% (active)
5 | O=C(Nc1cccc(-n2cc(-c3ccncc3)c(-c3ccc(Cl)c(O)c3)n2)c1)Nc1cccc(C(F)(F)F)c1 | 41.5%
6 | COC(OC)c1ccccc1 | 110%
7 | COc1ccc(NC(=O)c2c(Nc3ccc(OC)cc3OC)n[nH]c2N)c(OC)c1 | 102%
8 | CC(C)(C)n1cc(-c2ccnc(NCCCNS(=O)(=O)c3ccc(F)cc3)c2)c(-c2cccc(O)c2)n1 | 53.9%
9 | O=C(C1=Cc2cc3ccccc3n2Cc2cnnn21)c1ccccc1 | 82.7%
10 | N=C(N)c1ccc(-c2ccc(-c3cncc4ccccc34)s2)cc1F | -78.6% (active)
11 | c1cc(C2=N[C@@H]3c4ccccc4C[C@@H]3O2)nc(C2=N[C@@H]3c4ccccc4C[C@@H]3O2)c1 | 99.6%
12 | CN(C)c1oc(C2OC2c2ccccc2)nc1C#N (stereo not drawn) | 109%
13 | COc1cccc(-c2cc3c(O)cc(C#N)cc3[nH]2)c1 | 83.7%
14 | c1ccc(-c2nc(N3CCNCC3)c3nc(-c4ccccc4)oc3n2)cc1 | -65.1% (active)
15 | CN(C[C@H]1Cc2c(cccc2N2CCN(Cc3ccccn3)CC2)CN1)[C@H]1CCCc2cccnc21 | 72.6%
16 | COc1ccc(-n2c(=O)sc3c(Cl)nc(C)nc32)c(OC)c1 | 101%
17 | O=C(Nc1ccc(Cl)c(Cl)c1)NS(=O)(=O)c1cnccc1Oc1ccc(F)cc1 | 52%
18 | S=C(S)NCCc1c[nH]c2ccccc12 | 111%
19 | COc1ccc(Nc2[nH]n3c(=O)cc(-c4ccccc4)nc3c2C(=O)Nc2ccc(C)cc2)c(OC)c1 | 89.6%
20 | COc1ccc(-n2c(=S)sc3c(Cl)nc(C)nc32)c(OC)c1 | 95.6%

Row | SMILES | growth
21 | COc1ccc(-c2ccc(C)n2-c2ccc(-c3nc4ccccc4s3)cc2)cc1 | 92.9%
22 | COc1cc(/C(C#N)=C/c2ccc3c(c2OC)OCO3)cc2c1OCO2 | 56.3%
23 | Cc1ccc2ccccc2c1C[n+]1ccccc1 | 91.5%
24 | COc1ccc(-c2ccc(-c3ccc(-c4ccc(C(=N)N)cc4)s3)s2)cc1OC | -53.2% (active)
25 | O=C(CSc1nc2ccccc2[nH]1)Nc1ccc(-c2nc3ccccc3s2)c(Cl)c1 | -39.8% (active)
26 | O=c1ccn(-c2ncnc3nc[nH]c23)cc1 | 93.3%
27 | CN(C[C@H]1Cc2c(cccc2N2CCN(c3ncccn3)CC2)CN1)[C@H]1CCCc2cccnc21 | 52.9%
28 | COc1ccc(Nc2nn3c(-c4ccccc4)cc(-c4ccccc4)nc3c2C(N)=O)c(OC)c1 | -8.96% (active)
29 | COc1cc(-c2nn(-c3cccc(NC(=O)Nc4cccc(C(F)(F)F)c4)c3)cc2-c2ccncc2)ccc1Cl | 11.1%
30 | COc1ccc(C2C=C(c3ccc(Cl)cc3)N=C3SC=C(C)N32)c(Br)c1 (stereo not drawn) | 48.1%
31 | O=C1C2(c3ccccc3)C(c3ccccc3)=C(c3ccccc3)C1(c1ccccc1)C1CC=CC12 (stereo not drawn) | 69.5%
32 | CC(=O)Oc1csc(N(C(C)=O)c2cccc(C(F)(F)F)c2)n1 | 89.4%
33 | COc1ccc(C2C=C(c3ccc(OC)c(OC)c3)N=C3SC=C(C)N32)c(Br)c1 (stereo not drawn) | 99.6%
34 | CCC(=O)OC1=CN2C(=NC(c3ccc(N)cc3)=CC2c2cc(OC)c(OC)c(OC)c2)S1 (stereo not drawn) | 57.3%
35 | C=C1CCC2C(C)(CO)C(O)CCC2(C)C1C/C=C1/C(=O)OCC1Oc1ccccc1C (stereo not drawn) | 74.8%
36 | CCCCCCCC/C=C/CCCCCCCC1=NC(C)(C)CN1C(C)(C)CO | 42.5%
37 | CN(C)c1cccc2c(S(=O)(=O)/N=C(\N)Nc3nc4ccccc4s3)cccc12 | 82.4%
38 | N/C(=N\S(=O)(=O)c1ccccc1)Nc1nc2ccccc2s1 | 100%
39 | COc1ccc(Nc2[nH]n3c(=O)cc(C)nc3c2C(N)=O)c(OC)c1 | 99.2%

The molecules below were run on SK-OV-3 ovarian in the same assay as above. Details: 10 µM unless noted.

Row | SMILES | growth
40 | CCOC(=O)C1=C(C)NC(C)=C(C(=O)OCC)C1(C)C | 110%
41 | COc1ccc(C(=O)N2NC(=O)/C(=C/c3ccc(Br)cc3)N=C2c2ccccc2)cc1 | 85.3%
42 | O=C(Nc1cccc(-n2cc(-c3ccncc3)c(-c3ccc(Cl)c(O)c3)n2)c1)Nc1cccc(C(F)(F)F)c1 | 21.2%
43 | COC(OC)c1ccccc1 | 99.2%
44 | COc1ccc(NC(=O)c2c(Nc3ccc(OC)cc3OC)n[nH]c2N)c(OC)c1 | 92%
45 | CC(C)(C)n1cc(-c2ccnc(NCCCNS(=O)(=O)c3ccc(F)cc3)c2)c(-c2cccc(O)c2)n1 | 83.8%
46 | O=C(C1=Cc2cc3ccccc3n2Cc2cnnn21)c1ccccc1 | 67.8%
47 | c1cc(C2=N[C@@H]3c4ccccc4C[C@@H]3O2)nc(C2=N[C@@H]3c4ccccc4C[C@@H]3O2)c1 | 117%
48 | CN(C)c1oc(C2OC2c2ccccc2)nc1C#N (stereo not drawn) | 79.2%
49 | COc1cccc(-c2cc3c(O)cc(C#N)cc3[nH]2)c1 | 108%
50 | CN(C[C@H]1Cc2c(cccc2N2CCN(Cc3ccccn3)CC2)CN1)[C@H]1CCCc2cccnc21 | 51.2%
51 | COc1ccc(-n2c(=O)sc3c(Cl)nc(C)nc32)c(OC)c1 | 83.8%
52 | O=C(Nc1ccc(Cl)c(Cl)c1)NS(=O)(=O)c1cnccc1Oc1ccc(F)cc1 | 88.7%
53 | S=C(S)NCCc1c[nH]c2ccccc12 | 121%
54 | COc1ccc(Nc2[nH]n3c(=O)cc(-c4ccccc4)nc3c2C(=O)Nc2ccc(C)cc2)c(OC)c1 | 91.2%
55 | COc1ccc(-n2c(=S)sc3c(Cl)nc(C)nc32)c(OC)c1 | 80.1%
56 | COc1ccc(-c2ccc(C)n2-c2ccc(-c3nc4ccccc4s3)cc2)cc1 | 80.3%

Row | SMILES | growth
57 | COc1cc(/C(C#N)=C/c2ccc3c(c2OC)OCO3)cc2c1OCO2 | 16.2%
58 | Cc1ccc2ccccc2c1C[n+]1ccccc1 | 100%
59 | O=C(CSc1nc2ccccc2[nH]1)Nc1ccc(-c2nc3ccccc3s2)c(Cl)c1 | 12.4%
60 | O=c1ccn(-c2ncnc3nc[nH]c23)cc1 | 84.8%
61 | CN(C[C@H]1Cc2c(cccc2N2CCN(c3ncccn3)CC2)CN1)[C@H]1CCCc2cccnc21 | 39.5%
62 | COc1ccc(Nc2nn3c(-c4ccccc4)cc(-c4ccccc4)nc3c2C(N)=O)c(OC)c1 | 63.7%
63 | COc1cc(-c2nn(-c3cccc(NC(=O)Nc4cccc(C(F)(F)F)c4)c3)cc2-c2ccncc2)ccc1Cl | 4.13% (active)
64 | COc1ccc(C2C=C(c3ccc(Cl)cc3)N=C3SC=C(C)N32)c(Br)c1 (stereo not drawn) | 35.3%
65 | O=C1C2(c3ccccc3)C(c3ccccc3)=C(c3ccccc3)C1(c1ccccc1)C1CC=CC12 (stereo not drawn) | 96.3%
66 | CC(=O)Oc1csc(N(C(C)=O)c2cccc(C(F)(F)F)c2)n1 | 99.6%
67 | COc1ccc(C2C=C(c3ccc(OC)c(OC)c3)N=C3SC=C(C)N32)c(Br)c1 (stereo not drawn) | 107%
68 | CCC(=O)OC1=CN2C(=NC(c3ccc(N)cc3)=CC2c2cc(OC)c(OC)c(OC)c2)S1 (stereo not drawn) | 68.1%
69 | C=C1CCC2C(C)(CO)C(O)CCC2(C)C1C/C=C1/C(=O)OCC1Oc1ccccc1C (stereo not drawn) | 122%
70 | CCCCCCCC/C=C/CCCCCCCC1=NC(C)(C)CN1C(C)(C)CO | 70.3%
71 | CN(C)c1cccc2c(S(=O)(=O)/N=C(\N)Nc3nc4ccccc4s3)cccc12 | 46.6%
72 | N/C(=N\S(=O)(=O)c1ccccc1)Nc1nc2ccccc2s1 | 85.4%
73 | COc1ccc(Nc2[nH]n3c(=O)cc(C)nc3c2C(N)=O)c(OC)c1 | 88.3%

— PubChem BioAssay (NCI)
